57 compounds from PubChem BioAssay AID1845 (The Scripps Research Institute Molecular Screening Center, 2009) can be followed below.

The structures appear in SMILES notation. Out of some 290,000 compounds screened, about 490 (0.17%) were called active. For the sample, actives were picked, then their nearest neighbours and some compounds at random. Unmarked numbers belong to inactive results. Cut-off read from the data, not from the text of the source: active = inhibition above about 37%; inactive = the rest.

This assay in a line: DNA intercalator displacement agents – biochemical, FID fluorescence, artefact control for HCV NS3 helicase inhibitor project, primary screen (AID 1845).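 Note: 0% = vehicle and 100% = reference compound; higher means more ethidium bromide displaced from hairpin DNA.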 The note with it: DNA fluorescent intercalator displacement, at 7.9 µM, stronger effect = higher value.
In general, inhibition refers to the change of the read-out against control, counted positive when it falls. Turning to `Cc1cccc(NC(=O)CCN2CC(C)CC(C)C2)c1` (configuration not stated), the inhibition is 6.82%. The value for `CCOc1ccc(NC(=O)C(C)N2C(=O)c3ccccc3C2=O)cc1` (configuration not stated) was -4.96%; that for `O=C(CCN1C(=O)[C@H]2CC=CC[C@H]2C1=O)NCc1nc(-c2ccccc2)no1` was -33.7%; that for `O=C(Nc1ccccc1)c1ccc2c(c1)OCCCO2` was -4.42%.

For `C=CCN(Cc1nc(-c2cc(OC)c3c(c2)OCO3)oc1C)C1CCS(=O)(=O)C1` (configuration not stated), the inhibition was -27.8%. The figure for `CCC1CCCCN1CCCNC(=O)C1CCC(Cn2c(=O)[nH]c3ccccc3c2=O)CC1` (configuration not stated) is 2.92%; for `CC(=O)NC(CC(=O)Nc1nc(-c2ccccc2)c(C(C)=O)s1)c1ccccc1` (configuration not stated) it is -16.9%; for `O=C(c1ccc(Cn2cc([N+](=O)[O-])cn2)o1)N1CCCC1` it is -4.09%. Take `Cc1ccc(C(C)C)c(OCCSc2nc3ccccc3n2CC(=O)O)c1`: the inhibition was -11.6%. For the compound `CCN(CC)CCCNC(=O)Cn1cnc2sc(C)c(S(=O)(=O)N3CCN(c4ncccn4)CC3)c2c1=O`, the inhibition is 26.1%.

In the case of `S=C(Nc1ccc(Cl)cc1Cl)N1CCCC1`, the inhibition is 0.9%. On to `NC(=O)C1CCN(Cc2nc3c(Br)cc(Br)cc3c(=O)[nH]2)CC1`, for which the inhibition is -3.04%. The value for `CC(C)c1ccc(Nc2nnc(SCC(=O)c3nnc(-c4ccccc4)o3)s2)cc1` was -16.9%; that for `CCCCNC(=O)C1(O)c2ccccc2NC(=O)N1c1ccc(Cl)cc1` (configuration not stated) was -11.7%. For `CN(CCO)S(=O)(=O)c1ccc2c(c1)C(=O)c1cc(S(=O)(=O)N(C)CCO)ccc1-2`, the inhibition was 0.99%. The value for `O=C(CNC(=O)OCc1ccccc1)NC1CCCCNC1=O` (configuration not stated) was 0.17%; that for `COc1ccc2cc(C(=O)C3CCCN(C(=O)c4sc(C)nc4C)C3)ccc2c1` (configuration not stated) was -47.1%; that for `COCCCN1C(=O)C(=O)/C(=C(/O)c2ccc(S(=O)(=O)N3CCOCC3)cc2)C1c1ccc(F)cc1` (configuration not stated) was -50.7%.

Turning to `CN1CCN(NC(=O)Nc2ccc(Br)cc2)CC1`, the inhibition is -5.13%. With `O=C(N/N=C/c1cccc(Br)c1)c1ccc(N2CCCC2=O)cc1`, the inhibition is -27.4%. Regarding `O=C(CNC(=O)[C@@H]1Cc2ccccc2CN1)NC1CCCCC1`, the inhibition was 0.62%.

In the case of `COc1ccccc1/C=N/Nc1nc(C)c(C(C)=O)s1`, the inhibition is -19.2%.

On to `CN1CCN(CCCNC(=O)c2ccc(/C=C3\Oc4ccccc4N(Cc4ccc(Cl)cc4)C3=O)cc2)CC1`, for which the inhibition is 40.6% (active). In the case of `Clc1nc(NC2CCCC2)nc(N2CCOCC2)n1`, the inhibition is -6.99%. Consider `O=C(NCCN1CCOCC1)c1ccc2c(c1)ncn2C1CCCC1`, for which the inhibition is -5.28%.

For `Cc1ccccc1OCC(=O)Nc1nnc(S(=O)(=O)N2CCCC2)s1`, the inhibition is -35.4%. For `Cn1c(=N)n(CC(O)c2ccccc2)c2ccccc21` (configuration not stated), the inhibition was 2.17%. Take `COc1ccc(OC)c(NC(=O)CN(Cc2ccc(Cl)cc2)S(C)(=O)=O)c1`: the inhibition was -26.1%. As to `CN(C)CCNC(=O)/C(=C/c1cccc([N+](=O)[O-])c1)NC(=O)c1ccccc1`, the inhibition is 14.4%.

For `O=C(NCC(=O)N1CCN(c2ccccc2O)CC1)c1ccc2ccccc2c1`, the inhibition is -38.7%. The value for `COc1ccccc1NC(=O)C(C)OC(=O)CC1CCCC1` (configuration not stated) was -26.3%. The value for `C/C(=N/OC(=O)c1ccc(Br)cc1)c1ccc(C)cc1` was -5.35%. Regarding `Cc1ccc(S(=O)(=O)NC2CCCCCC2)cc1C(N)=O`, the inhibition is -7.28%. With `CCn1nnnc1SCC(=O)Nc1ccc(N(C)C)cc1`, the inhibition is -4.25%. For the compound `CC(=O)c1sc(N/N=C/c2ccc(C(C)C)cc2)nc1C`, the inhibition was 4.61%.

Regarding `CCN(CC)S(=O)(=O)c1ccc(N2CCOCC2)c(NC(=O)C2CSC3(C)CCC(=O)N23)c1` (configuration not stated), the inhibition is -32.7%. `Cc1c2cnn(CC(=O)NCc3ccccn3)c(=O)c2c(C)n1Cc1ccc(Cl)cc1`: the inhibition is -39%. The value for `CN(C)c1nc(Nc2ccc(Cl)c(Cl)c2)nc(N(C)C)n1` was -4.12%; that for `COc1cccc(NC(=O)Cn2cnc3sc(C)c(S(=O)(=O)N4CCN(C)CC4)c3c2=O)c1` was 26.6%. The value for `OC(CN=c1sc2ccccc2n1CC(O)COc1ccccc1)COc1ccccc1` (configuration not stated) was -11.1%; that for `Nc1nc(Nc2ccccc2)nc(NCCO)c1[N+](=O)[O-]` was -6.38%. The figure for `CCC(C)(C)NC(=O)C(c1cccc(OC)c1OC)N(CC(C)C)C(=O)CCC(=O)Nc1cc(C)on1` (configuration not stated) is -44.5%.

With `COc1ccc(/C=C2\SC(=O)N(CCC(=O)NC3CCS(=O)(=O)C3)C2=O)cc1` (configuration not stated), the inhibition was -25.1%.

`Cn1c(=O)n(C)c2cc(S(=O)(=O)Nc3ccc(F)cc3)ccc21`: the inhibition is -0.97%. With `CCN(CC)CCOc1ccc2c(c1)C(=NNC(=O)c1ccccn1)c1cc(OCCN(CC)CC)ccc1-2`, the inhibition is 98.8% (active). The figure for `Cc1cccc(OCC(=O)NCCCNC(=O)c2ccccn2)c1` is -16.1%. The value for `CC1CN(C(=O)CCC(=O)NCc2cccnc2)c2ccccc2O1` (configuration not stated) was -10.2%; that for `O=C1c2ccccc2C(=O)c2c1cccc2N1CCN(Cc2ccccc2)CC1` was 8.12%.

As to `O=C(Nc1ccccc1F)c1ccc(Cn2cc(Br)cn2)cc1`, the inhibition was -14.8%. The figure for `COc1ccc(CCNC(=O)C(=O)NCC2OCCN2S(=O)(=O)c2ccc(F)cc2)cc1OC` (configuration not stated) is -32.4%; for `COc1ccc(NC(=O)CCS(=O)(=O)c2cc3c(cc2Cl)NC(=O)CO3)cc1OC` it is -5.06%; for `O=C(C1CC(=O)N(c2ccc(F)cc2)C1)N1CCN(c2ccccc2)CC1` (configuration not stated) it is -24.8%. Turning to `COC(=O)c1ccc(/C=N/NC(=O)C(=O)N2CCCCCC2)cc1`, the inhibition is -24.6%. Regarding `COc1ccccc1N(CC(=O)Nc1ccccc1C(=O)N1CCCC1)S(C)(=O)=O`, the inhibition is -10.3%.

Turning to `CCc1ccc(NC(=O)COC(=O)c2cccs2)cc1`, the inhibition was -15%. The figure for `COc1ccc(CC(=O)Nc2cc(S(=O)(=O)N3CCCCC3)ccc2N2CCN(C)CC2)cc1` is 39.2% (active); for `CCN(CC)c1ccc(NC(=O)CN2CCN(c3ccccn3)CC2)cc1` it is -17.6%.
